DT40 TDP1 CPT = qHTS for Inhibitors of human tyrosyl-DNA phosphodiesterase 1 (TDP1): qHTS in cells in presence of CPT; chicken DT40 Tdp1-/-;hTDP1 cells + 20 nM CPT, ATP luminescence, 48 h; Potency, µM (highest dose often 46.2 µM), inactives show at the top dose activity change, negative = growth inhibition, actives largely listed as inhibitors; actives 12% (n = 420,000); AID 686979, 2013; further: potency means the concentration at half of the fitted maximal effect; on the % scale 0 is the no-effect control and ±100 the full control effect; nearly all actives have a fitted effect of over 55% in size
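Chicken DT40 Tdp1-/- cells complemented with human TDP1, 400 cells/well, exposed to compounds plus 20 nM camptothecin for at least 48 h at 37 C; viability read as ATP content by CellTiter-Glo luminescence.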
TDP1 cell noCPT = qHTS for Inhibitors of human tyrosyl-DNA phosphodiesterase 1 (TDP1): qHTS in cells in absence of CPT; DT40 Tdp1-/- hTDP1 cells, no CPT, ATP luminescence, 48 h; Potency, µM (highest dose often 46.2 µM), without a hit: top-dose activity change, negative = growth inhibition, usual class: inhibitors; actives 15% (n = 420,000); further: potency means the concentration at half of the fitted maximal effect; on the % scale 0 is the no-effect control and ±100 the full control effect; nearly all actives have a fitted effect of over 55% in size
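Stably hTDP1-transfected Tdp1-null chicken DT40 cells were treated with library compounds minus camptothecin and grown for at least 48 hr at 37 °C, after which cellular ATP was quantified by luminescence.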
BCR signal inh = qHTS Assay to Find Inhibitors of Chronic Active B-Cell Receptor Signaling; ABC-DLBCL IkBa-CBG/CBR reporter, luminescence ratio, 4 h; actives 0.05% (n = 340,000); Potency, µM (series often up to 46.1 µM), for the others: at the top dose activity change, negative = inhibition, hits mostly inhibitors; active means well fitted inhibition curve with a large enough effect in the signal ratio, with a control signal flat, not every such curve was filed as active; inconclusive means small, poorly fitted or top-dose-only effect, or effect the other way, or a change in a side signal; the % refers to the signal ratio;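 further: potency means the concentration at half of the fitted maximal effect; plate controls were basal doxycycline-induced cells for no effect and cells given 10 µM MG132 for full effect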
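TMD8 ABC-DLBCL cells carrying doxycycline-inducible green luciferase fused to IkappaBalpha plus unfused red luciferase were exposed to compounds (up to 46 uM) for 4 hrs at 37C. Activity came from the overlap-corrected green/red luminescence ratio.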
SW480 rereplic = A quantitative high throughput screen for small molecules that induce DNA re-replication in SW480 colon adenocarcinoma cells | SW480 DNA re-replication, Hoechst DNA content imaging, 48 h | actives 1.8% (n = 340,000) | AID 624297, 2012 | Potency, µM (top dose mostly 46.1 µM), without a hit: at the top dose re-replication activation, usual class: activators; further: potency means the concentration at half of the fitted maximal effect; % of control where 0% means no effect; nearly all actives have a fitted effect of over 55% in size
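SW480 cells exposed to compounds for 48 hr at 37 C, 5% CO2, then Hoechst-stained 40 min. Nuclear DNA content imaged by fluorescence scanning (405 nm excitation, 500-530 nm emission); re-replication scored as increased high-intensity nuclei.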
IL-1B inflam inh = qHTS for Inhibitors of Inflammasome Signaling: IL-1-beta AlphaLISA Primary Screen; activity change, % at 57.5 µM; AID 743279, 2014; THP-1 LPS/ATP IL-1B secretion, AlphaLISA, 16 h; stronger effect = lower value; actives 4.7% (n = 360,000); in the data active means activity change below about -50%; inconclusive means mostly about -30% to -49%; further: on the % scale 0 is the no-effect control and ±100 the full control effect
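THP-1 cells pretreated 1 hr with compounds (up to 57.5 uM final), then stimulated with LPS (250 ng/mL final) plus ATP (1.25 mM final); secreted IL-1B measured by AlphaLISA after 16 hr, decreased signal indicating inhibition.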
MCF10A rereplic = A quantitative high throughput screen for small molecules that induce DNA re-replication in MCF 10a normal breast cells. actives 2.9% (n = 350,000). MCF 10A DNA re-replication, Hoechst nuclear intensity, 48 h. Potency, µM (titrated, usually from 46.1 µM), without a hit: at the top dose activity, positive = re-replication, most hits filed as activators; further: potency means the concentration at half of the fitted maximal effect; % of control where 0% means no effect; nearly all actives have a fitted effect of over 50% in size
* marks the source's active call; other numbers are inactive results; ? = inconclusive; · = no result shown. Most compounds without a hit are left out; they make up all but 19% or so of the library. Unless noted, the call rests on the fitted dose curve; in most records, active means well fitted curve in the direction sought with a large enough effect; inconclusive means small, poorly fitted or top-dose-only effect, or another doubt; inactive means no such curve, though single readings can be large; an effect the other way counts as inactive or inconclusive.

SMILES | DT40 TDP1 CPT | TDP1 cell noCPT | BCR signal inh | SW480 rereplic | IL-1B inflam inh | MCF10A rereplic
Cc1oc2c(C)c3oc(=O)c(CCC(=O)N4CCCCC4)c(C)c3cc2c1C | 14.6µM* | 10.3µM* | · | · | · | ·
CN(Cc1ccccc1F)c1ncnc2sccc12 | ? | 20.6µM* | ? | 0.5% | 26.6 | 4.7%
CC(C)C1C(=O)N(Cc2cn(CC3CCCCC3)nn2)CCS(=O)(=O)N1Cc1ccc(-c2cccc(CO)c2)cc1 (configuration not stated) | 18.4µM* | 8.2µM* | · | · | ? | ·
Cc1ccc(-c2nnc(Nc3ccc(Br)cc3)c3ccccc23)cc1S(=O)(=O)NCC1CCCO1 (configuration not stated) | 16.4µM* | 4.11µM* | · | · | · | ·
O=C(O)c1cc(N2C(=O)C=CC2=O)cc(N2C(=O)C=CC2=O)c1 | -2.4% | -0.5% | · | -11.9% | 23.6 | -1.3%
O=C(CCc1nc2ccccc2c(=O)[nH]1)N1CCN(S(=O)(=O)c2ccc(F)cc2)CC1 | ? | 4.8% | 4.3% | -22.7% | 15.0 | ?
Cc1ccc(-c2nc3ccccc3s2)cc1NC(=S)NC(=O)/C=C/c1ccco1 | ? | 13µM* | -3.9% | ? | 9.3 | 25.7%
CC1(C)C2(C#N)C(=O)NC(=O)C12C#N (configuration not stated) | -19.9% | -13.1% | · | 2.7% | -4.3 | -1.9%
COc1ccc(CN(C)C[C@@H]2OCc3cnnn3CCCC(=O)N([C@H](C)CO)C[C@H]2C)cc1 | 9.6% | 5.4% | · | · | 25.2 | ·
COc1ccc(-c2noc(Cn3c(=O)c4ccccc4n(CC(=O)Nc4cccc(OC)c4)c3=O)n2)cc1 | ? | 20.6µM* | · | · | · | ·
COc1ccccc1N(CC(O)COc1ccc(C)cc1)S(=O)(=O)c1ccccc1 (configuration not stated) | -4.6% | ? | 11.6% | -1.4% | -93.3* | ?
CCNC(=S)Nc1scc(-c2ccccc2)c1C(=O)OCC | ? | 23.1µM* | -2.3% | 3.7% | 9.5 | ?
COc1cccc(CNC(=O)COC(=O)c2nc(Cl)c(Cl)c(Cl)c2Cl)c1 | 0.0082µM* | ? | ? | 11.6µM* | -100.6* | 7.31µM*
COc1ccc(Cl)cc1C(=O)NCC(c1ccc(N(C)C)cc1)N1CCOCC1 (configuration not stated) | ? | 16.4µM* | · | · | · | ·
COc1ccccc1N1CCN(C(=O)c2cc(-c3ccc4c(c3)OCO4)on2)CC1 | -18.9% | ? | 0.0% | -0.2% | 23.1 | 2.1%
Cc1ccc(/C=C/c2onc(C)c2S(=O)(=O)N2CCC(C(=O)NCC(C)c3ccccc3)CC2)cc1 (configuration not stated) | ? | -23.5% | · | · | · | ·
Cc1ccccc1-c1ccc2c(c1)O[C@@H](CN(C)C(=O)Nc1ccc(C(F)(F)F)cc1)[C@H](C)CN([C@@H](C)CO)S2(=O)=O | 20.6µM* | 13µM* | · | · | ? | ·
CC1=CC(=O)C=C(C)C1=NOS(=O)(=O)c1ccccc1 | 1.3µM* | 2.06µM* | ? | 7.31µM* | -117.8* | 7.31µM*
Cc1ccc(-c2noc(CCC(=O)Nc3ccc(F)cc3Cl)n2)cc1 | -2.4% | ? | · | · | · | ·
Oc1ccc(C[C@@H](CN2CCCC2CN2C(=S)NC[C@@H]2Cc2ccccc2)N2C[C@H](Cc3ccccc3)N(CC3CCCCCC3)C2=S)cc1 (some centres not stated) | ? | ? | · | · | -7.5 | ·
CCOc1ccc(NC(=O)CSc2nc3nc(C)c(Cc4ccccc4)c(C)n3n2)cc1 | ? | ? | -8.9% | · | · | ·
O=C(Cc1ccc(F)cc1)NCCc1csc2nc(-c3ccc(Cl)cc3)nn12 | ? | 20.6µM* | · | · | · | ·
O=C(CSc1nnc(-c2ccc(Cl)s2)o1)N1CCc2ccccc21 | · | · | -0.8% | · | · | ·
CCOc1ccc(S(=O)(=O)Nc2ccc(C(=O)NCC(c3ccco3)N3CCCCC3)cc2)cc1 (configuration not stated) | ? | ? | ? | -546.6% | ? | 9.2%
Cc1sc2ncnc(N3CCN(S(=O)(=O)c4ccc(C(C)(C)C)cc4)CC3)c2c1C | 9.2µM* | 3.26µM* | -2.3% | -27.5% | -29.4 | ?
CN(C(=O)c1ccc(Cl)cc1)c1ccc(OCC(=O)Nc2cc(C(=O)O)ccc2Cl)cc1 | -1.1% | 24.5% | · | -39.5% | 19.3 | -4.3%
O=C(O)COc1ccc(CCNS(=O)(=O)c2ccccc2)s1 | 3.2% | -13.7% | · | -3.6% | · | -1.0%
COCCNC(=O)C1(C)CCCN(C(=O)COc2ccccc2)C1 (configuration not stated) | 20.6µM* | 1.84µM* | · | · | -84.6* | ·
CCc1ccc(NC(=O)CSc2nc3nc(C)cc(C)n3n2)cc1 | ? | ? | -4.1% | 11.6% | 69.9 | 11.9%
CCN(CC)c1ccc(/C=N/Nc2nc3ccccc3[nH]2)cc1 | 3.26µM* | 4.61µM* | ? | 20.6µM* | -85.2* | 9.2µM*

Screening results from PubChem BioAssay.
